SW480 rerep = DNA re-replication induction in SW480 cells; 1.8% of 340,000 active; AID 624297; SW480 DNA re-replication, Hoechst DNA content imaging, 48 h; Potency, µM (series often up to 46.1 µM), for inactives: at the top dose re-replication activation, usual class: activators; note: % of control where 0% means no effect; nearly all actives have a fitted effect of over 55% in size
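Per well, 250 cells were exposed to pinned compound for 48 hr. Nuclear DNA was visualised with Hoechst (40 min, 37 C) and total object intensity recorded by fluorescence scanning.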
HT1080-NT tox = kills 2HG-producing HT-1080-NT fibrosarcoma cells; HT-1080-NT fibrosarcoma viability, CellTiter-Glo ATP luminescence, 48 h; Potency, µM (titrated, usually from 46.1 µM), for inactives: top-dose activity, negative = less viability, usual class: cytotoxic; 1.6% of 360,000 active;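 note: NT is the 2HG producing partner of a matched IDH1 knockdown line; 0% = DMSO-treated cells and -100% = media-only wells without cells; nearly all actives have a fitted effect of over 55% in size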
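A 48-hour cytotoxicity screen used HT-1080-NT cells plated 2 hours before compound delivery. ATP-based CellTiter-Glo luminescence measured viability, normalized to DMSO and no-cell controls.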
HT1080 IDH1KD tx = HT-1080 IDH1 knockdown cell toxicity (counter line) | HT-1080 IDH1 knockdown viability, ATP luminescence, 48 h | Potency, µM (series often up to 46.1 µM), without a hit: at the top dose activity, negative = toxicity, hits mostly cytotoxic | 2% of 360,000 active;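 note: 0% = DMSO wells and -100% = cell-free medium wells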
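Cytotoxicity counter-line: IDH1KD HT-1080, 48 h, CellTiter-Glo. Curves classed by r2, magnitude and activity.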
MCF10A rerep = DNA re-replication induction in MCF 10a cells; MCF 10A DNA re-replication, Hoechst nuclear intensity, 48 h; Potency, µM (top dose mostly 46.1 µM), inactives show at the top dose activity, positive = re-replication, hits mostly activators; 2.9% of 350,000 active; AID 624296; note: % of control where 0% means no effect; nearly all actives have a fitted effect of over 50% in size
KB-3-1 cytotox = kills parental KB-3-1 adenocarcinoma cells; KB-3-1 viability, CellTiter-Glo ATP luminescence, 72 h; 1.4% of 400,000 active; Potency, µM (highest dose often 46.1 µM), actives largely listed as cytotoxic; note: % is set by controls: 0 for no effect and ±100 for the full control effect; nearly all actives have a fitted effect of over 60% in size
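Cytotoxicity measured as CellTiter-Glo luminescence after 72 h at 37 C. Compound titrations were pinned onto drug-naive KB-3-1 parental adenocarcinoma cells grown in DMEM with 10% FBS, and normalized data fitted to concentration-response curves.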
KB-V1 MDR tox = KB-V1 MDR subline cytotoxicity | KB-V1 MDR cells viability, CellTiter-Glo, 72 h | Potency, µM (highest dose often 46.1 µM), actives largely listed as cytotoxic | 3.4% of 400,000 active; note: % is set by controls: 0 for no effect and ±100 for the full control effect; nearly all actives have a fitted effect of over 60% in size
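KB-V1 cells (P-gp-expressing MDR subline of KB-3-1) in phenol-red-free DMEM with 10% FBS were exposed to library compounds over a concentration series for 72 h at 37 degrees C. Viability read by CellTiter-Glo luminescence; concentration-effect curves fitted after normalization.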
The depositor's hits bear a star; i = inactive; u = inconclusive; x = no result given; ! = not active in a repeat; [ ] = remark or other dose. Sampled rows, rich in hits. Any-hit rate of the full collection: about 8%. Calls come from the whole dose curve; as a rule, active = well fitted curve in the direction sought with a large enough effect; inconclusive = small, poorly fitted or top-dose-only effect, or another doubt; inactive = no such curve, though single readings can be large; an effect the other way counts as inactive or inconclusive. Potency is the fitted concentration of half-maximal effect.

SMILES	SW480 rerep	HT1080-NT tox	HT1080 IDH1KD tx	MCF10A rerep	KB-3-1 cytotox	KB-V1 MDR tox
CC(C)c1nc2sc3c(SCCN(C)C)ncnc3c2c2c1CCC2	u	19%	12%	2%	i	i
c1ccc2c(NCC3CCCO3)nc(N3CCOCC3)nc2c1 (stereo unspecified)	-2%	8%	15%	-3%	i	i
COc1nc(-c2ccccc2)cc(-c2ccc3c(c2)OCO3)c1C#N	u	u	-14%	u	1.8µM*	i
COc1ccc(OC)c(S(=O)(=O)Nc2ccc3c(c2)C(=O)OC3)c1	13%	18µM*	21µM*	10%	i	i
COC(=O)c1cn(C(=O)c2ccc(OC)cc2)c2ccccc12	2.3µM*	u	4.6µM*	5.8µM*	u	i
CC(NC(=O)/C(C#N)=C1\N=C(NC(=O)c2ccco2)c2ccccc21)c1ccccc1 (stereo unspecified)	-4%	0%	-6%	9%	i	i
C(=C\c1ccccc1)/CN1CCN(C(c2ccnc3ccccc23)c2nnnn2C2CCCC2)CC1 (stereo unspecified)	x	-29%	u	x	i	15µM*
O=C(c1cc2c(s1)-c1ccccc1OC2)N1CCN(c2ccccc2F)CC1	x	x	x	x	i	i
O=C(NCc1ccco1)C12CC3CC(C1)CC(C(=O)NCc1ccco1)(C3)C2	-3%	-16%	2%	-2%	i	21µM*
CCCNC(=O)CN1CCN(c2ncc(NC(=O)c3ccc(Cl)cc3)cc2C(=O)O)CC1	x	x	x	x	i	i
CCOc1ccc(NC(=O)COc2cccc3cccnc23)cc1S(=O)(=O)N1CCCC1	x	-14%	u	x	u	21µM*
CCN(CC)c1ccc(/C=C/c2ccccn2)cc1	x	x	x	x	0.33µM*	i
O=C1CSCN1c1cc(Cl)ccc1Cl	-8%	4%	15%	-8%	i	i
COCCNc1nc(Nc2ccc(C)cc2C)c2sccc2n1	x	u	u	x	5.2µM*	5.2µM*
O=C(NN=C1CCCCC1)c1ccccc1OCc1ccc(F)cc1	0%	-13%	-15%	-8%	i	i
Cc1sc(NC(=S)NC(=O)CCc2ccccc2)c(C(N)=O)c1C	0.29µM*	0.16µM*	u	0.13µM*	0.18µM*	u
O=C(/C=C/c1cccc([N+](=O)[O-])c1)c1cccs1	5.8µM*	10µM*	16µM*	3.3µM*	u	u
COC(=O)c1c(-c2ccc(N(C)C)cc2)oc2c1C(OC)CCC2 (stereo unspecified)	x	-10%	-25%	x	u	i
COc1ccc(NC(=O)CN(Cc2ccccc2)S(C)(=O)=O)c(OC)c1	-1%	0%	3%	-15%	i	i
O=C1CN(C(=O)CSc2nnnn2-c2ccc(Cl)cc2)c2ccccc2N1	-2%	5%	2%	7%	i	16µM*
COc1ccc(C2CC(c3ccccc3)=NN2c2ccc(C(N)=O)cc2)cc1 (stereo unspecified)	21µM*	u	u	u	i	i
CC(=O)Nc1cccc(NC(=O)c2c(-c3ccccc3Cl)noc2C)c1	0%	-7%	-12%	u	i	16µM*
CCS/C(N)=N/N=C/c1cc(C)ccc1O	u	-3%	u	8%	i	i
O=C(Nc1cccc(Cl)c1)N1CCOCC1	-2%	-2%	-2%	5%	i	i
Cc1noc(C)c1COC(=O)CCCc1nc2ccccc2s1	-1%	-3%	-1%	13%	i	i
SMILES	SW480 rerep	HT1080-NT tox	HT1080 IDH1KD tx	MCF10A rerep	KB-3-1 cytotox	KB-V1 MDR tox
COCCNC(=S)N/N=C(\C)c1ccc(-n2ccnc2)cc1	7.1µM*	u	10µM*	16%	i	u
O=C(Nc1ccc(Br)cc1)c1cc(S(=O)(=O)NC2CCCC2)ccc1F	x	x	x	x	21µM*	u
Cc1cc(Nc2ccccc2)n(-c2cccc(Cl)c2)n1	u	-10%	-16%	18%	i	i
CCOc1cc(/C=N/N=C/c2ccc(O)c(OCC)c2)ccc1O	-8%	-1%	3%	9%	i	i
CC(=O)Nc1ccc2c(c1)Cc1c-2cc(Cl)c(NC(C)=O)c1Cl	-8%	2%	-5%	8%	i	i
COc1ccc(C(=O)OCC(=O)c2c[nH]c3ccccc23)c(OC)c1	-3%	-5%	-16%	17%	i	i
COc1cc(/C=N/Nc2ccccc2)ccc1O	24%	u	21µM*	u	i	i
CC1=C(c2ccccc2)CCC1=O	1%	10%	5%	-4%	i	u
CN1CCN(C(=S)SCC(=O)Nc2nc(-c3ccccc3)c(-c3ccccc3)o2)CC1	-108%	-19%	0%	12µM*	u	21µM*
COc1ccc(C(=O)NC2CC(=O)N(c3ccc4c(c3)OCCO4)C2)cc1 (stereo unspecified)	x	x	x	x	i	i
O=C(COc1cccc(NC(=O)c2cccs2)c1)c1ccc(F)cc1	0%	-2%	-12%	u	i	7.3µM*
CCOC(=O)Cc1csc(NC(=O)c2cc(C)c(C)s2)n1	-1%	27%	7%	0%	u	18µM*
CC1CC1C(=O)Nc1nc(-c2ccc(Cl)s2)cs1 (stereo unspecified)	4%	-24%	-20%	10%	u	13µM*
COc1cc(C2C(=O)N(C3CCCC3)CC(=O)N2Cc2ccco2)ccc1OC(C)C (stereo unspecified)	-3%	9%	-1%	-4%	i	3.7µM*
CCCCC[C@H]1CN(Cc2ccccc2)C(=O)[C@@H]1CC(=O)NCc1ccc(OC)cc1	1%	3%	8%	23%	u	18µM*!
COc1ccc(CCNC(=O)c2cc(C(=O)c3cc(C)ccc3O)cn(CCc3ccc(OC)cc3)c2=O)cc1	7%	0%	3%	u	i	u
COc1cccc(/C=N/n2c(C)nc3ccccc32)c1OC	2%	1%	1%	11%	i	12µM*
